# In PMC9838217, “Structure of SALL4 zinc finger domain reveals link between AT-rich DNA binding and Okihiro syndrome”:
# Positions count from the first letter of the chain named.
# Key:
# Experiment in all cases: HT-SELEX; high values mean tight binding
# Settings in all cases: protein: recombinant; vector His6-GST; dsDNA, one strand shown
# SALL4 ZFC4 WT (HT-SELEX) = target: T1, SALL4 ZFC4 WT (HT-SELEX) (Mus musculus, UniProt Q8BX22 870-940)
# T1 sequence: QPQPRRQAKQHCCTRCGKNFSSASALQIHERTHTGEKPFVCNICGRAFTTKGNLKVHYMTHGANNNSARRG
# In short: (§1)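 A 100 µl reaction of 10 mM Tris–HCl pH 7.5, 50 mM NaCl, poly(dI-dC) and DTT held purified recombinant mouse SALL4 zinc finger cluster 4 (residues 870–940, 1 µg) and library DNA (1.5 µg first cycle, 200 ng later) for 10 min at room temperature. Complexes captured on Ni2+ beads were washed, PCR-amplified and reselected for up to 6 cycles, in triplicate, then MiSeq-sequenced and scanned for 6-mers. Binding signal is the read fraction of each canonical k-mer expressed as fold change over the initial random library.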
# [1] = target: T2, SALL4 ZFC4 R900W (HT-SELEX) (Mus musculus, UniProt Q8BX22 870-940, R900W)
# T2 sequence: T1 sequence with R31W
# In short: as §1
# [2] = target: T3, SALL4 ZFC4 G921D (HT-SELEX) (Mus musculus, UniProt Q8BX22 870-940, G921D)
# T3 sequence: T1 sequence with G52D
# In short: as §1
Sequence,binding signal (SALL4 ZFC4 WT (HT-SELEX)) [fold-change vs cycle 0],binding signal [1] [fold-change vs cycle 0],binding signal [2] [fold-change vs cycle 0]
ATACTA,2.04 ± 0.115,2.07 ± 0.172,1.84 ± 0.179
ACGGTA,0.715 ± 0.031,0.817 ± 0.0376,0.852 ± 0.0147
CAAGTA,1.28 ± 0.0466,1.42 ± 0.0751,1.34 ± 0.0943
CCACAG,0.371 ± 0.0258,0.424 ± 0.0221,0.535 ± 0.0512
AGACAT,1.29 ± 0.0778,1.45 ± 0.0615,1.37 ± 0.0528
AATGTC,1.08 ± 0.0855,1.21 ± 0.0715,1.22 ± 0.0672
CCCGAA,0.314 ± 0.0034,0.403 ± 0.0174,0.512 ± 0.0767
TGAACA,1.29 ± 0.0296,1.4 ± 0.0577,1.36 ± 0.0684
AGAGAC,0.8 ± 0.0496,0.927 ± 0.0137,0.985 ± 0.0357
ACTATA,2.18 ± 0.121,1.98 ± 0.101,1.76 ± 0.177
CCTAAG,0.941 ± 0.0158,1.05 ± 0.0579,1.05 ± 0.0419
GAGTCA,0.822 ± 0.0312,0.955 ± 0.0308,0.993 ± 0.0145
GATAAC,1.49 ± 0.117,1.52 ± 0.136,1.44 ± 0.166
TATTGA,2.22 ± 0.167,2 ± 0.134,1.83 ± 0.179
AGGGTC,0.434 ± 0.029,0.524 ± 0.0447,0.649 ± 0.0851
ATGGAC,0.777 ± 0.0185,0.861 ± 0.0318,0.938 ± 0.0184
GATACA,1.33 ± 0.0706,1.39 ± 0.0615,1.37 ± 0.0715
ATACCG,0.646 ± 0.0192,0.699 ± 0.038,0.799 ± 0.0271
TAACTA,2.23 ± 0.0839,2.06 ± 0.126,1.82 ± 0.187
GGTCCA,0.375 ± 0.0292,0.456 ± 0.0245,0.558 ± 0.0709
AATGCT,1.15 ± 0.0126,1.19 ± 0.0201,1.225 ± 0.011

Sequence,binding signal (SALL4 ZFC4 WT (HT-SELEX)) [fold-change vs cycle 0],binding signal [1] [fold-change vs cycle 0],binding signal [2] [fold-change vs cycle 0]
AGTGCA,0.627 ± 0.0465,0.704 ± 0.0363,0.802 ± 0.0221
AAGACG,0.635 ± 0.0182,0.735 ± 0.023,0.815 ± 0.0404
ATCCGA,0.684 ± 0.0383,0.781 ± 0.0221,0.89 ± 0.0142
AATTAC,2.12 ± 0.116,2 ± 0.127,1.82 ± 0.181
CCATAA,1.51 ± 0.0387,1.36 ± 0.0383,1.28 ± 0.051
AATCGC,0.437 ± 0.0162,0.483 ± 0.0175,0.628 ± 0.0598
AGCACC,0.328 ± 0.0258,0.375 ± 0.0109,0.521 ± 0.0558
AAAGTT,1.85 ± 0.124,1.9 ± 0.107,1.7 ± 0.189
GAAAAA,1.86 ± 0.136,1.6 ± 0.0749,1.47 ± 0.105
TCGAGA,0.763 ± 0.0625,0.863 ± 0.0493,0.945 ± 0.0348
TAGAAA,2.03 ± 0.103,1.91 ± 0.061,1.69 ± 0.141
TCGCAA,0.451 ± 0.0135,0.483 ± 0.00786,0.616 ± 0.0634
CGAGAG,0.428 ± 0.0305,0.515 ± 0.0447,0.628 ± 0.0528
ATCCAA,1.28 ± 0.0363,1.37 ± 0.0499,1.32 ± 0.0492
ATTTGA,1.85 ± 0.0312,1.79 ± 0.0613,1.65 ± 0.0905
CGTTAC,0.817 ± 0.0239,0.932 ± 0.0341,0.941 ± 0.0136
ATAGAC,1.2 ± 0.024,1.29 ± 0.0416,1.3 ± 0.09
AGCCTA,0.614 ± 0.0322,0.728 ± 0.0355,0.832 ± 0.0333
AGTATC,1.37 ± 0.0932,1.48 ± 0.12,1.44 ± 0.125
ACAACA,1.16 ± 0.0181,1.28 ± 0.0315,1.25 ± 0.0467
TTCCAA,1.24 ± 0.0535,1.32 ± 0.0456,1.29 ± 0.0721

Sequence,binding signal (SALL4 ZFC4 WT (HT-SELEX)) [fold-change vs cycle 0],binding signal [1] [fold-change vs cycle 0],binding signal [2] [fold-change vs cycle 0]
CGAACC,0.34 ± 0.0157,0.416 ± 0.00929,0.549 ± 0.0764
CCATGG,0.445 ± 0.023,0.524 ± 0.00825,0.622 ± 0.0615
ATCGTC,0.685 ± 0.0177,0.755 ± 0.0322,0.852 ± 0.0307
AAAAAT,3.83 ± 0.465,2.16 ± 0.197,1.9 ± 0.223
AGGAGC,0.374 ± 0.0206,0.46 ± 0.0185,0.595 ± 0.0548
AGCAAC,0.642 ± 0.0202,0.736 ± 0.0162,0.849 ± 0.0333
GAAAGA,1.32 ± 0.0648,1.52 ± 0.0726,1.36 ± 0.0863
CCCTGA,0.494 ± 0.0131,0.574 ± 0.0156,0.665 ± 0.0261
ACAGAC,0.687 ± 0.0257,0.791 ± 0.00124,0.865 ± 0.0133
AACTTA,2.13 ± 0.126,2.11 ± 0.126,1.89 ± 0.231
CAAGGA,0.866 ± 0.0298,1.02 ± 0.0119,1.01 ± 0.0394
ACTAAG,1.42 ± 0.0426,1.61 ± 0.0315,1.45 ± 0.0661
AAAGGT,1.26 ± 0.075,1.41 ± 0.06,1.29 ± 0.0787
AACCTC,0.87 ± 0.0372,0.961 ± 0.043,1.02 ± 0.0516
CCCTCC,0.318 ± 0.0193,0.362 ± 0.0224,0.457 ± 0.0716
AAATGC,0.879 ± 0.0146,0.918 ± 0.025,0.969 ± 0.0401
ATATGA,3.11 ± 0.303,2.07 ± 0.156,1.85 ± 0.196
CTTATC,1.5 ± 0.0472,1.62 ± 0.0833,1.44 ± 0.0973
GGAGAA,0.849 ± 0.0319,0.985 ± 0.0471,0.959 ± 0.0602
AACTTG,1.21 ± 0.0551,1.34 ± 0.0813,1.29 ± 0.0625
GGTTTA,1.2 ± 0.0627,1.28 ± 0.0514,1.24 ± 0.0515

Sequence,binding signal (SALL4 ZFC4 WT (HT-SELEX)) [fold-change vs cycle 0],binding signal [1] [fold-change vs cycle 0],binding signal [2] [fold-change vs cycle 0]
GTACTA,1.24 ± 0.0382,1.37 ± 0.098,1.29 ± 0.0902
GAAGAA,1.38 ± 0.0779,1.56 ± 0.142,1.41 ± 0.156
ATGACG,0.724 ± 0.0223,0.789 ± 0.0467,0.852 ± 0.0204
CCTATC,0.811 ± 0.0304,0.939 ± 0.00665,0.994 ± 0.0224
AAGATT,2.05 ± 0.0988,2.08 ± 0.121,1.88 ± 0.183
CCAGTC,0.437 ± 0.0378,0.533 ± 0.0426,0.62 ± 0.0337
ATGAAT,3.02 ± 0.199,2.16 ± 0.113,1.92 ± 0.161
ATTATC,2.31 ± 0.229,2.08 ± 0.177,1.85 ± 0.207
GGTGGA,0.462 ± 0.0279,0.536 ± 0.0251,0.619 ± 0.0493
CCGGAA,0.325 ± 0.0139,0.368 ± 0.0111,0.491 ± 0.0897
CTCACC,0.488 ± 0.0202,0.56 ± 0.0155,0.677 ± 0.0522
GTGCAA,0.539 ± 0.0349,0.616 ± 0.0276,0.721 ± 0.0304
GCTTAC,0.774 ± 0.0137,0.852 ± 0.0208,0.908 ± 0.0208
AACGGG,0.4 ± 0.0225,0.466 ± 0.0176,0.54 ± 0.0483
AAGGCT,0.61 ± 0.0387,0.726 ± 0.0643,0.8372 ± 0.00507
CACAAG,0.713 ± 0.0143,0.853 ± 0.0253,0.901 ± 0.0111
GGATGA,0.897 ± 0.0305,1.01 ± 0.0334,1.02 ± 0.0224
ATGCAT,1.33 ± 0.0832,1.27 ± 0.0798,1.26 ± 0.0876
AAACAC,1.06 ± 0.0292,1.16 ± 0.0244,1.189 ± 0.0109
CACTGC,0.334 ± 0.0238,0.388 ± 0.00394,0.511 ± 0.0704
AATAGG,1.27 ± 0.0647,1.39 ± 0.0729,1.32 ± 0.0667
